Here are results for 40 compounds from PubChem BioAssay.

Unmarked numbers belong to inactive results. How the calls were made is not given here.

Sequence of Pantothenate synthetase (Mycobacterium tuberculosis (strain ATCC 25618 / H37Rv)) (P9WIL5 whole entry, looked up): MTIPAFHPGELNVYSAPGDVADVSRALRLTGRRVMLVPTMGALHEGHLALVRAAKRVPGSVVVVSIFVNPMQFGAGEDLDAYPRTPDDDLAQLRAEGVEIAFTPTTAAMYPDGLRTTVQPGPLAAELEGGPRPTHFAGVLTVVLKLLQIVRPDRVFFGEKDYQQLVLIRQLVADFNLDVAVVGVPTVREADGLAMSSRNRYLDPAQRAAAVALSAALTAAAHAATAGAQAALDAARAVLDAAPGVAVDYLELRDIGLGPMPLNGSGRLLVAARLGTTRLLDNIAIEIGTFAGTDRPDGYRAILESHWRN

The experiment concerns the target Pantothenate synthetase (Mycobacterium tuberculosis (strain ATCC 25618 / H37Rv)) (UniProt P9WIL5). The experiment is described as follows: Recombinant Mtb pantothenate synthetase (PanC) inhibitors, coupled enzyme, confirmatory (AID 375).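 Further: 0% = full reaction with vehicle and 100% = no enzyme background.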 Conditions: coupled enzyme assay; at 10 µM, hits give high values.
One may read the inhibition as the relative decrease from the control value, in per cent. For the compound `Cc1ccccc1OCCN1C(=O)NC2(CCc3ccccc32)C1=O` (stereo not given), the inhibition was 8%.

Take `CC1Oc2ccccc2N(CC(=O)N(Cc2ccccc2)Cc2ccccn2)C1=O` (stereo not given): the inhibition was 4%.

`CC(=O)c1cccc(N(CC(=O)N2CCCC2)S(C)(=O)=O)c1`: the inhibition is 0%.

As for `CCc1nnc(NC(=O)COC(=O)CN2C(=O)c3ccccc3C2=O)s1`, the inhibition was 0%.

Consider `Cc1ccccc1OCc1nc2ccccc2c(=O)n1/N=C/c1ccco1`, for which the inhibition is 0%.

In the case of `CCCS(=O)(=O)N1CCCC(C(=O)N2CCC(Cc3ccccc3)CC2)C1` (stereo not given), the inhibition was 0%.

For the compound `CCC(=O)Nc1c2c(nn1-c1ccccc1C)CSC2`, the inhibition is 6%.

With `O=C(c1ccccc1)c1ccc(N2CCNCC2)cc1`, the inhibition was 3%.

For the compound `O=C(NCCc1cccc(Cl)c1)c1cccnc1`, the inhibition was 12%.

As for `CCOc1ccc(C2CC(c3ccccc3C)n3nc(N)nc3N2)cc1` (stereo not given), the inhibition is 0%.

Regarding `COc1ccc(S(=O)(=O)NCCSCc2ccco2)cc1Cl`, the inhibition is 0%.

On to `CC1CCN(C(=O)CSc2nc3c(cnn3-c3ccccc3)c(=O)[nH]2)CC1`, for which the inhibition was 0%.

For the compound `CCCNC(=O)C1=C(C)C(=O)OC12CCC(C)CC2` (stereo not given), the inhibition was 0%.

For `O=C(N1CCN(c2ccccc2F)CC1)C12CC3CC(CC(C3)C1)C2`, the inhibition is 0%.

Consider `CCOC(=O)c1cc2c(=O)n3ccccc3nc2n(Cc2ccccc2)c1=N`, for which the inhibition was 0%.

Take `Cc1n[nH]c(C)c1S(=O)(=O)N1CCCCCC1`: the inhibition is 0%.

In the case of `O=C(Nc1ccccc1C(=O)N1CCCCCC1)c1cccc(S(=O)(=O)N2CCOCC2)c1`, the inhibition is 5%.

`Cc1cc(C)c2c(n1)nn1c(C3CC3)cc(C(F)(F)F)nc21`: the inhibition is 5%.

Turning to `Cc1cc(C)n(C(=O)CCCCCC(=O)n2nc(C)cc2C)n1`, the inhibition was 6%.

As to `O=C1NC(=O)C2(CCC(C(=O)O)C2)N1` (stereo not given), the inhibition was 11%.

For `O=C(Nc1ccc2c(c1)OCCO2)C1CCCN1S(=O)(=O)c1cccc2cccnc12` (stereo not given), the inhibition was 0%.

Turning to `O=C(NCc1ccc2c(c1)OCO2)c1cccc2c1C(=O)N(C1CCCCC1)C2`, the inhibition was 5%.

Turning to `O=C(CSc1ncnc2c1oc1ccccc12)Nc1ccccc1C(F)(F)F`, the inhibition was 0%.

Consider `CC(=O)N1C(=O)N(C)C2C1N(C(C)=O)C(=O)N2C` (stereo not given), for which the inhibition was 1%.

As to `COc1ccc(-c2nnc(SCC(=O)Nc3ccc(Cl)cc3)n2C)cc1`, the inhibition is 0%.

Regarding `CC(C)(C)NC(=O)COC(=O)c1snc(C(=O)NC2CCCCC2)c1N`, the inhibition is 3%.

As for `Cc1ccc2ncnc(NCCCN3CCOCC3)c2c1`, the inhibition is 1%.

As for `O=C(CSc1nc2ccccc2n1CC(=O)N1CCCC1)Nc1nccs1`, the inhibition is 0%.

For `CC1Cc2ccccc2N1C(=O)COC(=O)Cn1nnc(-c2ccccc2)n1` (stereo not given), the inhibition was 13%.

With `NC(=O)C1(N2CCCCC2)CCN(C2CC(=O)N(Cc3cccs3)C2=O)CC1` (stereo not given), the inhibition was 0%.

For the compound `CCOC(=O)C1(CC)NC(c2cccc(F)c2)C2C(=O)N(CC)C(=O)C21` (stereo not given), the inhibition is 0%.

For the compound `Cc1cc(OCC(=O)Nc2ccc3oc(-c4ccncc4)nc3c2)ccc1Cl`, the inhibition was 0%.

Regarding `O=S(=O)(NCC(O)COCc1ccco1)c1cccs1` (stereo not given), the inhibition was 2%.

As to `c1cc2c(cc1Cn1cnnn1)OCO2`, the inhibition was 0%.

Regarding `CC(=O)c1cc(-c2ccccc2)n(CC(=O)N2CCC(N3CCCCC3)CC2)c1C`, the inhibition was 0%.

`CCC(Oc1ccccc1)C(=O)Nc1ccccc1OC` (stereo not given): the inhibition is 0%.

On to `CN1[C@@H]2CC(OC(=O)[C@H](CO)c3ccccc3)C[C@H]1[C@@H]1O[C@@H]12` (stereo not given in full), for which the inhibition was 0%.

Take `CN1C(C(=O)Nc2ccccn2)=C(O)c2ccccc2S1(=O)=O`: the inhibition was 9%.

As to `CC(C)(S)[C@@H](N)C(=O)O`, the inhibition was 4%.

In the case of `O=C(OCC(=O)N1CCCC1)c1ccccc1OCc1ccccc1`, the inhibition is 0%.
